Here are results for twelve compounds from PubChem BioAssay (Tox21).

Test [1] can be described thus: qHTS assay to identify small molecule agonists of the RXR signaling pathway - cell viability counter screen (AID 1159529). Further: series mostly up to about 77 µM; nearly all actives have a fitted effect of over 50% in size. The method, boiled down:
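CellTiter-Glo luminescence gave viability in the wells also read for beta-lactamase. Cells (RXR-alpha-UAS-bla HEK 293T, 2% charcoal-stripped FBS medium) had 5 hr plating, then 16 hr compound exposure at 37 C; tetraoctyl ammonium bromide served as positive control.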
For orientation: In qHTS, concentration-response curves come from the screen itself.

A short description of test [2]: qHTS assay to identify small molecule antagonists of the retinoid acid receptor (RAR) signaling pathway - cell viability counter screen (AID 1159551). Further: nearly all actives have a fitted effect of over 35% in size. The essentials:
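Retinol-stimulated (1 uM final) C3RL4 cells, compound 6 h, 37 C; readout CellTiter-Glo luminescence (ATP) after 30 min RT incubation.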

Test [3] can be described thus: qHTS assay to identify small molecule antagonists of the estrogen related receptor (ERR) signaling pathway from Tox21 library - cell viability counter screen (AID 1224834). Further: nearly all actives have a fitted effect of over 30% in size. The essentials: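 After 17.5 h of compound exposure at 37 C, ERR cells are incubated with CellTiter-Fluor for 30 min and fluorescence intensity serves as the viability measure.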
Test [4] concerns the target Luciferin 4-monooxygenase (Photinus pyralis) (UniProt P08659). The test is described as follows: qHTS assay to identify small molecule inhibitors of firefly luciferase (AID 1224835). Further: series mostly up to about 120 µM; nearly all actives have a fitted effect of over 25% in size. The essentials:
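Biochemical qHTS: compounds run as interplate titrations against purified firefly enzyme, with D-luciferin and ATP each at its KM concentration. Light output recorded by CCD imaging.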

Test [5] is described as follows: qHTS assay to identify small molecule agonists of the constitutive androstane receptor (CAR) signaling pathway - cell viability counter screen (AID 1224836). Further: series mostly up to about 92 µM; nearly all actives have a fitted effect of over 45% in size. The method, boiled down:
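Cell viability multiplexed with the CAR agonist screen: CellTiter-Fluor fluorescence after 23 hr at 37 C. HepG2-CYP2B6-hCAR cells got compounds at 15 concentrations with PK11195 at 0.75 uM final.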

Test [6] in a line: qHTS assay to identify small molecule antagonists of the constitutive androstane receptor (CAR) signaling pathway - cell viability counter screen (AID 1224837). Further: series mostly up to about 92 µM; nearly all actives have a fitted effect of over 45% in size. The essentials:
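Counter screen run in HepG2-CYP2B6-hCAR cells: 4 hr settle, compound titration (15 concentrations) with 50 nM CITCO, 23 hr at 37 C/5% CO2, CellTiter-Fluor fluorescence.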

Test [7] is described as follows: qHTS assay to identify small molecule antagonists of the estrogen related receptor signaling pathway with the pleiotropic PPARgamma coactivator (PGC) from Tox21 10K library - cell viability counter screen (AID 1224840; active means well fitted cell-killing curve with a large enough effect in the repeat runs, not every such curve was filed as active; further: nearly all actives have a fitted effect of over 40% in size). The essentials:
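Following seeding of 2,000 PGC/ERR cells/well and 6 hours' incubation, test compounds were delivered in DMSO. The plates then sat 17.5 hours at 37 C before a fluorogenic live-cell protease reagent (CellTiter-Fluor) was read after 30 min.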

Test [8] can be described thus: qHTS assay to identify small molecule antagonists of the estrogen related receptor signaling pathway with the pleiotropic PPARgamma coactivator (PGC) from Tox21 10K library (AID 1224841; call rule not given here; further: series mostly up to about 92 µM; actives are mostly falling curves and most rising ones were filed inactive; nearly all actives have a fitted effect of over 50% in size). The essentials:
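qHTS antagonist format: PGC/ERR cells, 2k/well, compound in DMSO by pin transfer after 6 h attachment, 18 h treatment at 37 C, One-Glo luminescence read at 30 min.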

Test [9] concerns the target Thyrotropin receptor (Homo sapiens) (UniProt P16473). The test is described as follows: qHTS assay to identify small molecule agonists of the thyroid stimulating hormone receptor (TSHR) signaling pathway (AID 1224843; calls by dose curve; further: nearly all actives have a fitted effect of over 45% in size; further: potency means the concentration at half of the fitted maximal effect). The method, boiled down:
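Steps: seed 800 TSHR-HEK293 cells per well; add test compound and hold 30 min at ambient temperature; dispense cAMP-d2 then anti-cAMP cryptate; incubate 1 h at ambient; measure fluorescence intensity.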

Test [10] can be described thus: qHTS assay to identify small molecule agonists of the hypoxia (HIF-1) signaling pathway - cell viability counter screen (AID 1224844; calls by dose curve; further: nearly all actives have a fitted effect of over 50% in size). The method, boiled down:
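Cells (HRE-bla ME-180, 2,000 per well) sat 5 hrs at 37C, got compound for 17 hrs, were read for CCF4-AM FRET, and were finally lysed with CellTiter-Glo for a 30 min room-temperature luminescence read.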

A short description of test [11]: qHTS assay to identify small molecule agonists of the retinoic acid receptor (RAR) signaling pathway (AID 1159553). The essentials: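 Reporter readout comes from luciferase under RARE control in C3RL4 cells; compound exposure lasts 6 hr at 37 C in 5% CO2, and luminescence is recorded following a 30 min room-temperature incubation with reagent.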
In test [12] the target is Nuclear receptor subfamily 1 group I member 3 (Homo sapiens) (UniProt Q14994). The test is described as follows: qHTS assay to identify small molecule agonists of the constitutive androstane receptor (CAR) signaling pathway (AID 1224839). Further: nearly all actives have a fitted effect of over 15% in size. Further: potency means the concentration at half of the fitted maximal effect. The method, boiled down:
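Luminescent ONE-Glo read-out after 24 hr, 37 C exposure of double-stable HepG2-CYP2B6-hCAR reporter cells to a 15-point compound series, in the presence of 0.75 uM PK11195 (final).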

Test [13] is described as follows: qHTS assay to identify small molecule antagonists of the retinoic acid receptor (RAR) signaling pathway (AID 1159552; further: nearly all actives have a fitted effect of over 50% in size). The method, boiled down: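 Luminescent RARE reporter read-out in C3RL4 cells: 6 hr co-treatment at 37 C of test compounds with retinol at 1 uM final. Cells plated overnight beforehand; luciferase reagent incubated 30 min at room temperature before reading.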

Test [14] in a line: qHTS assay to identify small molecule antagonists of the estrogen related receptor (ERR) signaling pathway - cell viability counter screen (AID 1224818). Further: series mostly up to about 46 µM. The essentials: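 After a 6 h pre-incubation, ERR cells were dosed by pin tool with compounds, positive/negative controls or DMSO alone. Following 17.5 h at 37 C and 30 min with CellTiter-Fluor, fluorescence was recorded.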

Test [15] can be described thus: qHTS assay to identify small molecule antagonists of the estrogen related receptor signaling pathway with the pleiotropic PPARgamma coactivator (PGC) cell viability counter screen (AID 1224822; further: series mostly up to about 46 µM). The essentials:
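PGC/ERR cells were plated at 2,000 per well and allowed 6 h to settle before compound addition. Following 17.5 h at 37 C, CellTiter-Fluor reagent was added and fluorescence was read 30 min later.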

Test [16] concerns the target Nuclear receptor subfamily 1 group I member 3 (Homo sapiens) (UniProt Q14994). The test is described as follows: qHTS assay to identify small molecule antagonists of the constitutive androstane receptor (CAR) signaling pathway (AID 1224838).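 Further: HepG2 cells stably expressing hCAR with CYP2B6 luciferase reporter stimulated by CITCO; nearly all actives have a fitted effect of over 40% in size.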 The method, boiled down:
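Cell line: HepG2 double-stable for hCAR and CYP2B6-2.2kb reporter. Agonist: CITCO, 50 nM final. Compounds: 15 concentrations, 24 h, 37 C. Detection: ONE-Glo luminescence.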

The nature of test [17]: qHTS assay to identify small molecule agonists of the estrogen related receptor signaling pathway with the pleiotropic PPARgamma coactivator (PGC) from Tox21 10K library (AID 1224842). Further: nearly all actives have a fitted effect of over 15% in size. The essentials: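 PGC/ERR reporter cell line, 2,000 cells per well, incubated 6 h at 37 C before 23 nL compound in DMSO was added. After 18 h at 37 C, One-Glo luminescence read following 30 min at room temperature.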

Results filed as inconclusive are left out. Unmarked numbers belong to inactive results. The source made the active and inactive calls. Unless noted, the call rests on the fitted dose curve; in most records, active means well fitted curve in the direction sought with a large enough effect in the repeat runs; inconclusive means weak or mixed curves; inactive means no such curve, though single readings can be large; an effect the other way counts as inactive or inconclusive.

Sequence of Luciferin 4-monooxygenase (Photinus pyralis) (P08659 whole entry, looked up): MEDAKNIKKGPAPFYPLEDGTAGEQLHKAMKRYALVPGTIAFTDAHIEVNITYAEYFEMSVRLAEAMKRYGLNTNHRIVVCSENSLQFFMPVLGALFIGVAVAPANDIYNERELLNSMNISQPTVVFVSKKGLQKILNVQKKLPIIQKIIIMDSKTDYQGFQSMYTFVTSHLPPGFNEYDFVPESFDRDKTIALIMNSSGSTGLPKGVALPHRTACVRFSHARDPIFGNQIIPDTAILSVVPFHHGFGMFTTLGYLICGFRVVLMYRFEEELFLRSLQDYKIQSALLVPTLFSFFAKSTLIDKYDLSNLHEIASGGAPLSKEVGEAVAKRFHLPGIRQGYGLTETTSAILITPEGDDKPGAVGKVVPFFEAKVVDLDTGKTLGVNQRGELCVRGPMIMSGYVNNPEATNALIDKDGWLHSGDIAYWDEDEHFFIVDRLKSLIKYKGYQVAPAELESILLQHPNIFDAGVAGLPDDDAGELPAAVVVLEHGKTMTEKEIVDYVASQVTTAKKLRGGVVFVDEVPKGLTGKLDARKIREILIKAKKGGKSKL
Sequence of Thyrotropin receptor (Homo sapiens) (P16473 whole entry, looked up): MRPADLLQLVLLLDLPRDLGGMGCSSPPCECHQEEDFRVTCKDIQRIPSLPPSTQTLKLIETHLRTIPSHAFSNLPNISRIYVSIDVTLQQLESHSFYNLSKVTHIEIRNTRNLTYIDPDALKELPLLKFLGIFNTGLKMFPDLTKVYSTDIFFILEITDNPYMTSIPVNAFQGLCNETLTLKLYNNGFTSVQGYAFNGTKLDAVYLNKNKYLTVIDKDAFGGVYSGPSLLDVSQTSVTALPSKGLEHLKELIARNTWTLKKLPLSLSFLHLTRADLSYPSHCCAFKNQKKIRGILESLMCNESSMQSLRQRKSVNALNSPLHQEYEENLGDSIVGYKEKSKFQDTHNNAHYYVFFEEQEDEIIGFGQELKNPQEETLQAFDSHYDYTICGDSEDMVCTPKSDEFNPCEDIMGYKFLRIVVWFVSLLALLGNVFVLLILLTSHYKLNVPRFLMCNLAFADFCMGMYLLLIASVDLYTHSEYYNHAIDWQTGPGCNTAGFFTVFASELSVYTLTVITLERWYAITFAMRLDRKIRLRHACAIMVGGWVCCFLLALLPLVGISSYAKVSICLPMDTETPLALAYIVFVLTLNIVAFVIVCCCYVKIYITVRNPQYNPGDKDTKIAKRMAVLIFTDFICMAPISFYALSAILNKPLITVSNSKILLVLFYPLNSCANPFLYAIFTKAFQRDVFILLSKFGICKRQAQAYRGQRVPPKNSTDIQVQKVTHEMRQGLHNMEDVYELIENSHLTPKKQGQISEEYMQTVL
Sequence of Nuclear receptor subfamily 1 group I member 3 (Homo sapiens) (Q14994 whole entry, looked up): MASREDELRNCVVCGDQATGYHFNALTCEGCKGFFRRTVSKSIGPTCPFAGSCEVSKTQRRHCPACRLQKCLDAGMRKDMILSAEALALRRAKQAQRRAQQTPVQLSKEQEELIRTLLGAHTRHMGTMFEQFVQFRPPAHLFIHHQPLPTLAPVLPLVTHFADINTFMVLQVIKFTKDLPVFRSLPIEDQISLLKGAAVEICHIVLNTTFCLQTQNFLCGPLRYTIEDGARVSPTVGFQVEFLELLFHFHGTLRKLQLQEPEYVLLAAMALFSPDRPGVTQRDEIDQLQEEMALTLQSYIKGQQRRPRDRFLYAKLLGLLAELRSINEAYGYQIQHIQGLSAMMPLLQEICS

As to `N#CCBr`, the Potency entry in [1], in [2], in test [3], in [4], in test [5] and in [6] was “inactive” in each case. Moreover, the Potency result in test [7], in [8], in [9] and in test [10] was “inactive” in each case.
Take `CCCSC(=O)Cl`: the Potency result in [1], in test [11], in [3], in [4], in test [5] and in test [6] was “inactive” throughout. Besides, the Potency entry in test [12], in test [7], in [9] and in test [10] was “inactive” throughout.
Regarding `ClCC(Cl)(Cl)Cl`, the Potency result in test [1], in [13], in [11], in test [3], in test [4] and in test [5] was “inactive” each time. In addition, the Potency result in test [6], in test [7] and in test [10] was “inactive” throughout.
As for `Cc1ncc(CNC(=O)N(CCCl)N=O)c(N)n1`, the Potency result in test [1], in test [13], in test [11], in test [3], in [4] and in test [5] was “inactive” throughout. The Potency entry in test [6], in [7] and in test [9] was “inactive” throughout. Besides, the compound was classed as inactive in test [14] and in test [15].
Turning to `ClC(Cl)(Cl)C(Cl)(Cl)Cl`, the Potency result in test [1], in test [2], in test [3], in [4], in [5] and in [6] was “inactive” throughout. The Potency entry in [7] and in [10] was “inactive” each time.
On to `CNC(=O)Oc1c(C(C)(C)C)cc(C)cc1C(C)(C)C`, for which the Potency entry in test [1], in [13], in test [11], in test [3], in test [4] and in [5] was “inactive” throughout. The Potency entry in [6], in test [7] and in test [9] was “inactive” throughout. Also, the Potency in test [12] is 10.9 µM (active).
On to `COC(=O)COc1ccc(Cl)cc1Cl`, for which the Potency result in test [2], in test [13], in [11], in test [3], in test [5] and in test [6] was “inactive” throughout. In addition, the Potency entry in test [7], in [8] and in [10] was “inactive” in each case.
For `CNCC(=O)c1ccc(O)c(O)c1`, the Potency entry in test [1], in test [3], in [4], in [5], in [6] and in [16] was “inactive” throughout. Moreover, the Potency result in test [7] and in [10] was “inactive” each time. In test [9], the Potency was 2.37 µM (active).
With `CCOC(=O)C1(c2ccccc2)CCN(CCc2ccc(N)cc2)CC1`, the Potency result in test [2], in test [11], in [3], in [4], in [5] and in test [6] was “inactive” in each case. The Potency result in test [16], in test [12], in test [7], in test [9] and in test [10] was “inactive” each time. The outcome in [17] was inactive.
Consider `N#CC(O)c1ccccc1` (stereo unspecified), for which the Potency entry in test [1], in test [3], in test [4], in [5], in [6] and in test [16] was “inactive” in each case. The Potency result in test [7], in [9] and in test [10] was “inactive” in each case.
Take `COc1cc(OC)nc(Oc2cccc(Oc3nc(OC)cc(OC)n3)c2C(=O)O)n1`: the Potency result in test [1], in test [3], in [4], in test [5], in test [6] and in test [16] was “inactive” in each case. Also, the Potency result in test [12], in [7] and in test [10] was “inactive” each time.
Turning to `CCCCCCBr`, the Potency result in test [2], in test [13], in test [11], in test [3], in test [5] and in test [6] was “inactive” throughout. For the same compound, the Potency entry in test [16], in test [12], in test [7] and in test [9] was “inactive” throughout.
